The source of these data is PubChem BioAssay (Tox21).

Experiment [1] in a line: cAMP Responsive Elements (CRE) small molecule antagonists, cell-based qHTS assay: qHTS cell viability counter screen (AID 2060913). Also: nearly all actives have a fitted effect of over 40% in size. As to conditions: CRE-bla HEK293T viability, CellTiter-Glo luminescence, 5 h; series mostly up to 92.4 µM. In a few lines:
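Cytotoxicity read in the same wells as the CRE-bla HEK293T antagonist assay: after 3 h compound with 0.25 uM NKH477 final and 2 h beta-lactamase substrate, CellTiter-Glo luminescence measured.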
For orientation: Quantitative high-throughput screening tests each substance at several concentrations.

Experiment [2] is described as follows: cAMP Responsive Elements (CRE) small molecule agonists, cell-based qHTS assay: qHTS cell viability counter screen (AID 2060914). Also: nearly all actives have a fitted effect of over 50% in size. The settings on record: CRE-bla HEK293T viability, CellTiter-Glo luminescence, 5 h; series mostly up to 92.4 µM. A digest of the protocol: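 In the same wells as the reporter read, viability of CRE-bla HEK 293T cells was quantified by CellTiter-Glo luminescence after a 3 h compound exposure.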

Inconclusive results are not listed. Unmarked numbers belong to inactive results. Activity calls are given as the source filed them. Calls follow the shape of the dose curve; as a rule, active = well fitted cell-killing curve with a large enough effect in the repeat runs; inconclusive = weak or mixed curves, or effect the other way; inactive = flat fitted curve, though single readings scatter.
% is scaled to controls: 0 for no effect and ±100 for the full control effect.

As for `CC[N+]1(CC)CCC(=C(c2ccccc2)c2ccccc2)C1C` (stereo not drawn), the Potency result in experiment [1] and in experiment [2] was “inactive” in each case.
Consider `CCOC(=O)CC(=O)c1ccccc1`, for which the Potency entry in experiment [1] and in experiment [2] was “inactive” throughout.
Take `CC#C[C@]1(O)CC[C@H]2[C@@H]3CCC4=CC(=O)CCC4=C3[C@@H](c3ccc(N(C)C)cc3)C[C@@]21C`: the Potency result in experiment [1] and in experiment [2] was “inactive” in each case.
In the case of `COC(=O)c1ccccc1C(=O)O`, the Potency result in experiment [1] and in experiment [2] was “inactive” each time.
As to `CCOC(=O)C(C#N)=C(c1ccccc1)c1ccccc1`, the Potency entry in experiment [1] and in experiment [2] was “inactive” in each case.
As to `CC(C[N+](C)(C)C)OC(N)=O` (stereo not drawn), the Potency entry in experiment [1] and in experiment [2] was “inactive” throughout.
Take `CNCCc1ccccn1`: the Potency entry in experiment [1] and in experiment [2] was “inactive” each time.
`O=C(OCc1ccccc1)c1ccccc1O`: the Potency result in experiment [1] and in experiment [2] was “inactive” each time.
In the case of `CCCCCCCCCCCO`, the Potency result in experiment [1] and in experiment [2] was “inactive” in each case.
On to `COC(=O)Cc1cccc2ccccc12`, for which the Potency entry in experiment [1] and in experiment [2] was “inactive” throughout.
Turning to `CC(C)(Oc1ccc(Cl)cc1)C(=O)OCCCOC(=O)C(C)(C)Oc1ccc(Cl)cc1`, the Potency entry in experiment [1] and in experiment [2] was “inactive” each time.
As for `COC(=O)c1cc(Cl)cc(Cl)c1`, the Potency entry in experiment [1] and in experiment [2] was “inactive” throughout.
Turning to `Cc1cccc2n[nH]nc12`, the Potency result in experiment [1] and in experiment [2] was “inactive” each time.
Consider `CC(=O)c1ccc2c(c1)N(CCCN(C)C)c1ccccc1S2`, for which the Potency result in experiment [1] and in experiment [2] was “inactive” in each case.
Consider `CCOC(=O)c1cccc(N)c1`, for which the Potency result in experiment [1] and in experiment [2] was “inactive” each time.
Turning to `O=NN(CCCl)C(=O)NC1CCCCC1`, the Potency result in experiment [1] and in experiment [2] was “inactive” throughout.
In the case of `CC1(C)O[C@@H]2C[C@H]3[C@@H]4CCC5=CC(=O)CC[C@]5(C)[C@@]4(F)[C@@H](O)C[C@]3(C)[C@]2(C(=O)CCl)O1`, the Potency entry in experiment [1] and in experiment [2] was “inactive” throughout.
For `[O]=[Zr]`, the Potency entry in experiment [1] and in experiment [2] was “inactive” in each case.
Consider `Nc1cc([N+](=O)[O-])cc(Cl)c1O`, for which the Potency entry in experiment [1] and in experiment [2] was “inactive” in each case.
Regarding `CC(C)C(=O)Nc1cccc(C2CN3CCSC3=N2)c1` (stereo not drawn), the Potency result in experiment [1] and in experiment [2] was “inactive” each time.
Regarding `CCCCOC(=O)[C@@H](C)Oc1ccc(Oc2ccc(C(F)(F)F)cn2)cc1`, the Potency result in experiment [1] and in experiment [2] was “inactive” in each case.
As for `CCCCCCn1c(=O)c2c(ncn2C)n(C)c1=O`, the Potency result in experiment [1] and in experiment [2] was “inactive” each time.
For `O=C(O)c1c(O)c(-c2ccccc2)nc2ccccc12`, the Potency result in experiment [1] and in experiment [2] was “inactive” in each case.
As to `COc1c(Cl)c(Cl)c(Cl)c(Cl)c1Cl`, the Potency entry in experiment [1] and in experiment [2] was “inactive” throughout.
With `CCOCCOCC`, the Potency entry in experiment [1] and in experiment [2] was “inactive” each time.
As for `O=C1[C@@H]2[C@H]3CC[C@H](C3)[C@@H]2C(=O)N1CCCCN1CCN(c2ncccn2)CC1`, the Potency result in experiment [1] and in experiment [2] was “inactive” in each case.
For the compound `CC(C)(C)c1ccc(C(=O)CCCCl)cc1`, the Potency entry in experiment [1] and in experiment [2] was “inactive” in each case.
In the case of `CCOC(=O)NNc1nncc2ccccc12`, the Potency entry in experiment [1] and in experiment [2] was “inactive” each time.
For `C=CCCCCCCCCO`, the Potency result in experiment [1] and in experiment [2] was “inactive” in each case.
Take `CCOC(=O)C(=O)OCC`: the Potency entry in experiment [1] and in experiment [2] was “inactive” each time.
Take `CCN(Cc1cccc(S(=O)(=O)O)c1)c1ccccc1`: the Potency entry in experiment [1] and in experiment [2] was “inactive” each time.
As for `CCCCCCCCCCCCSCCOCCO`, the Potency result in experiment [1] and in experiment [2] was “inactive” in each case.
For `CC(O)COc1ccccc1` (stereo not drawn), the Potency result in experiment [1] and in experiment [2] was “inactive” in each case.
Turning to `O=c1[nH][nH]c(=O)c2cc([N+](=O)[O-])ccc12`, the Potency entry in experiment [1] and in experiment [2] was “inactive” in each case.
Turning to `Nc1ccc2c(S(=O)(=O)O)cccc2c1S(=O)(=O)O`, the Potency result in experiment [1] and in experiment [2] was “inactive” in each case.
Turning to `C/C(=N\[Si](C)(C)C)O[Si](C)(C)C`, the Potency entry in experiment [1] and in experiment [2] was “inactive” in each case.
On to `CCCCCCCCCCCC(=O)N(C)CC(=O)O`, for which the viability change, negative = cytotoxic in experiment [1] is 1.91% [at 8.39 µM]. The activity change, negative = cytotoxicity in experiment [2] is 0.181% [at 8.39 µM].
Turning to `O=[N+]([O-])c1ccc(NCCO)c(OCCO)c1`, the Potency entry in experiment [1] and in experiment [2] was “inactive” in each case.
For the compound `Cc1ccc(Cl)c(N)c1Cl`, the Potency entry in experiment [1] and in experiment [2] was “inactive” each time.
For `CCCCCCOC(=O)CC(CC(=O)OCCCCCC)(OC(=O)CCC)C(=O)OCCCCCC`, the Potency result in experiment [1] and in experiment [2] was “inactive” each time.
Take `CC(C)CCCCCCOC(=O)C1CCCCC1C(=O)OCCCCCCC(C)C` (stereo not drawn): the Potency entry in experiment [1] and in experiment [2] was “inactive” each time.
As for `CCCCCCCC/C=C\CCCCCCCCO`, the Potency entry in experiment [1] and in experiment [2] was “inactive” each time.
Regarding `CCCCC(CC)COC(=O)COc1ccc(Cl)cc1Cl` (stereo not drawn), the Potency result in experiment [1] and in experiment [2] was “inactive” each time.
As to `CCn1ccnc1CC1COc2ccccc2O1` (stereo not drawn), the Potency result in experiment [1] and in experiment [2] was “inactive” each time.
Regarding `Cc1cccc(S(=O)(=O)O)c1C`, the Potency result in experiment [1] and in experiment [2] was “inactive” throughout.
On to `CCCCOC(=O)C(C)CC` (stereo not drawn), for which the Potency result in experiment [1] and in experiment [2] was “inactive” each time.
Regarding `CN(C)N=Nc1ccccc1`, the Potency result in experiment [1] and in experiment [2] was “inactive” throughout.
As to `Clc1cc(Cl)nc(Cl)n1`, the Potency entry in experiment [1] and in experiment [2] was “inactive” each time.
With `CCOC(=O)[C@H](CCc1ccccc1)N[C@@H](C)C(=O)N1Cc2ccccc2C[C@H]1C(=O)O`, the Potency entry in experiment [1] and in experiment [2] was “inactive” in each case.
On to `O=C1NC(=O)[C@@]2(CCOc3ccc(F)cc32)N1`, for which the Potency entry in experiment [1] and in experiment [2] was “inactive” in each case.
In the case of `S=C([S-])NCCNC(=S)[S-].[Mn+2]`, the Potency entry in experiment [1] and in experiment [2] was “inactive” in each case.
With `CC(=O)CC(C)(C)C1CCCCC1`, the Potency result in experiment [1] and in experiment [2] was “inactive” each time.
As to `Nc1ccc(C(=O)O)cc1`, the Potency entry in experiment [1] and in experiment [2] was “inactive” throughout.
With `Nc1ncnc2nc[nH]c12`, the Potency entry in experiment [1] and in experiment [2] was “inactive” in each case.
